FBW7 act: FBW7 E3 ligase activators, primary screen, biochemical, AlphaScreen, human. F-box/WD repeat-containing protein 7 (Homo sapiens), Q969H0. AlphaScreen FBW7–phospho-cyclin E peptide binding, activator screen. normalized activity (activation), % at 26.1 µM. 0.13% of 650,000 active. AID 1259310, 2017; in the data active = normalized activity above about 1.9%;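 also: purified mutant Fbw7 with reduced substrate affinity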
MITF inh: MITF inhibitors, primary screen, biochemical, AlphaScreen, human | AlphaScreen MITF homodimerization, bead proximity signal | 0.91% of 650,000 active | inhibition, % at 2.6 µM | AID 1259374, 2018 | Microphthalmia-associated transcription factor (Homo sapiens), O75030; in the data active = inhibition above about 50%
Target sequence (O75030 whole entry, looked up): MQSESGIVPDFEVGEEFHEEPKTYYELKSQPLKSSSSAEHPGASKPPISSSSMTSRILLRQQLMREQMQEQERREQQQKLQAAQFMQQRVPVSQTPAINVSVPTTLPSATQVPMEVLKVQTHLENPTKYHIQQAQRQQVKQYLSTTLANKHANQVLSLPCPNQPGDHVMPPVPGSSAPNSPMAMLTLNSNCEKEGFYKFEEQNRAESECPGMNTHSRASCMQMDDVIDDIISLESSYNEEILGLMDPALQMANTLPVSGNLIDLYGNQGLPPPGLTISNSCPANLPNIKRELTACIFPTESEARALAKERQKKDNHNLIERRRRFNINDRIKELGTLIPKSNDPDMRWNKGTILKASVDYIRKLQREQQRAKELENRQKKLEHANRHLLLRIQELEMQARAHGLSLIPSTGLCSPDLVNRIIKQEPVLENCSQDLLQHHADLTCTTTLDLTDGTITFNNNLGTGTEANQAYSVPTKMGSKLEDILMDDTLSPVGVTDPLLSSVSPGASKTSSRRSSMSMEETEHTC
GPR151 activ: activators of human GPR151, primary screen, cell-based, PathHunter beta-arrestin, luminescence; activation, % at 11.2 µM; 1% of 650,000 active; PathHunter beta-arrestin GPR151 cells; G-protein coupled receptor 151 (Homo sapiens), Q8TDV0; in the data active = activation above about 4.9%
TEAD-YAP block: TEAD-YAP interaction inhibition, primary screen, TEAD-YAP interaction inhibitor project, luminescence, HEK-TIYL cells. TEAD-Gal4/YAP UAS-luciferase luminescence. inhibition, % at 9.12 µM. 1.4% of 640,000 active. AID 1259422, 2018; in the data active = inhibition above about 32%
GPR151 confirm: GPR151 activators, triplicate retest, confirmation, cell-based, PathHunter beta-arrestin, luminescence; shares compounds with GPR151 activ; GPR151 PathHunter beta-arrestin cells, 90 min; % of EA-reagent control over plate median; activation, % at 11.2 µM; 6,700 tested, under 10 active; AID 1508609, 2020;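 active = mean percent activation across replicates above the confirmation screen cutoff of 4.91%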
GPR119 ag: GPR119 activators in beta-arrestin cells, counter-screen for GPR151 activator project, cell-based, PathHunter beta-arrestin, luminescence, triplicate; shares compounds with GPR151 activ; 90 min; 0 = compound-well median, 100 = enzyme-acceptor control; activation, % at 11.2 µM; 0.3% of 6,700 active; AID 1508611, 2020;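 active = mean percent activation in the counterscreen above 29.09%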;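 also: counterscreen on off-target GPR119 to flag nonselective hits from the GPR151 activator screen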
A number is an active result; – = inactive; · = no result given. A selection: hits, their analogues and other compounds. The true share with any hit is near 3.5%.

SMILES | FBW7 act | MITF inh | GPR151 activ | TEAD-YAP block | GPR151 confirm | GPR119 ag
COC(=O)CSc1nnc(CNC(=O)c2cccc(F)c2)n1C | – | – | 5.2 | – | – | –
COc1ccc(S(=O)(=O)NC(C)C(N)=O)cc1 (stereo not drawn) | – | – | 6.0 | – | – | –
O=C(O)c1ccc(NC(=O)c2ccccc2NC(=O)c2cccc(Br)c2)cc1 | – | – | 5.5 | – | – | –
NC(=O)c1cc2ccccc2cc1Nc1ccnc(Nc2ccc(N3CCOCC3)cc2)c1 | – | – | 6.5 | 83 | – | –
COc1ccc(C(=O)Nc2c3c(nn2-c2ccc(C)cc2C)CS(=O)(=O)C3)cc1 | – | – | – | – | · | ·
O=C(Nc1cccc(C(F)(F)F)c1)Nc1nnc(N2CCCCCC2)s1 | – | – | 5.2 | – | – | –
O=C(Nc1ccc(Br)cn1)c1ccc(N2CCCCC2)c([N+](=O)[O-])c1 | – | – | 6.5 | – | – | –
Cn1c(N)c(S(=O)(=O)Nc2cccc(Cl)c2)c(=O)n(C)c1=O | – | – | 7.7 | – | – | –
Cc1ccccc1NC(=O)CC(=O)c1ccc([N+](=O)[O-])cc1 | – | – | – | – | · | ·
COC(=O)c1ccc(C(=O)Nc2nnc(-c3ccc4c(c3)CCCC4)o2)cc1 | – | – | 6.0 | – | – | –
Cc1ccc(OCC(=O)N/N=C\c2cccn2C)c([N+](=O)[O-])c1 | – | – | 5.3 | – | – | –
COc1cccc(/C=C2\SC(=O)N(CCC(=O)O)C2=O)c1 | – | – | – | – | · | ·
Cc1ccc(Cl)cc1NC(=O)CC(O)(C(F)(F)F)C(F)(F)F | – | – | 5.2 | – | – | –
Cc1cccc(-c2nnc(SCC(=O)Nc3cc(Cl)ccc3O)o2)c1 | – | – | – | – | · | ·
CCN1CCN(C(=O)CS(=O)Cc2nc(-c3cccc(C)c3)oc2C)CC1 (stereo not drawn) | – | – | – | – | · | ·
CCOC(=O)Nc1nnc(Cc2ccc(Cl)c(Cl)c2)s1 | – | – | 5.8 | – | – | –
CCCCCOc1ccccc1/C=C1\SC(=O)NC1=O | – | – | – | – | · | ·
N#Cc1c(C(F)(F)F)cc(-c2cccs2)nc1SC1CC(=O)N(c2ccccc2)C1=O (stereo not drawn) | – | – | 5.1 | – | – | –
Cc1ccc(Cl)cc1N1CCN(C(=O)c2ccc(=O)[nH]c2)CC1 | – | – | – | – | · | ·
Cc1cc(=O)[nH]c(SCC(=O)Nc2nnc(SCC(N)=O)s2)n1 | – | – | – | – | · | ·
COc1cccc(-n2cc(C(=O)Nc3ccccc3Cl)c3ccccc3c2=O)c1 | – | – | – | – | · | ·
CCOC(=O)CSC1=C(C#N)C(=O)NC(c2ccc(OC)cc2)S1 (stereo not drawn) | – | – | – | – | · | ·
Cc1ccc(N2C(=O)SC(Nc3ccccc3)C2=O)cc1 (stereo not drawn) | – | – | – | – | · | ·
COC(=O)c1ccc(C2C(C(=O)OCc3ccc(OC)cc3)=C(C)NC3=C2C(=O)CC(C)(C)C3)cc1 (stereo not drawn) | – | – | 5.2 | – | – | –
CCOc1ccc(/C=N/n2c(C)cc(C)c(C#N)c2=O)cc1 | – | – | – | – | · | ·
SMILES | FBW7 act | MITF inh | GPR151 activ | TEAD-YAP block | GPR151 confirm | GPR119 ag
COc1ccc(Nc2cc(-n3cnc(Nc4ccccc4)n3)c(F)cn2)cc1 | – | – | – | – | · | ·
CC1=C(C(=O)c2ccc(Cl)cc2)C(c2ccccc2[N+](=O)[O-])NC(=O)N1 (stereo not drawn) | – | – | – | – | · | ·
O=C(NCc1ccco1)/C(=C\c1ccc(Br)cc1)NC(=O)c1ccccc1 | – | – | 7.0 | – | – | –
Cc1cccc(CN2CCC(N3CCC(C(=O)NC4CCCCC4)CC3)CC2)n1 | – | – | – | – | · | ·
CC1(C)CC(=O)C2=C(C1)OC1=C(C(=O)CC(C)(C)C1)C2C=C(Cl)Cl | – | – | 6.6 | – | – | –
O=C(/C=C/c1ccc([N+](=O)[O-])cc1)Nc1ccccc1C(=O)Nc1cccc(C(=O)O)c1 | – | – | 4.9 | – | – | –
CC(C)[C@H](NC(N)=O)C(=O)NCCc1ccc(Cl)cc1Cl | – | – | – | – | · | ·
CCc1ccccc1NC(=O)CCCN1C(=S)NC(C)(C)CC1C (stereo not drawn) | – | – | – | – | · | ·
CCOC(=O)/C(C#N)=N\Nc1ccccc1OC | – | – | – | – | · | ·
CC1CCCC(NC(=O)Cn2nc(-c3ccc(Cl)cc3)ccc2=O)C1C (stereo not drawn) | – | – | – | – | · | ·
O=C(NCCCc1ccccc1)C1CCN(C(=O)N2CCOc3ccccc32)CC1 | – | – | 6.1 | – | – | –
CC(C)N1C(=O)CC(Nc2ccc(N3CCOCC3)cc2)C1=O (stereo not drawn) | – | – | – | – | · | ·
CCOC(=O)C1=NN(C(=O)c2ccc(Cl)cc2)C(O)(c2ccc(C)cc2)C1 (stereo not drawn) | – | – | – | – | · | ·
CN(Cc1ccccc1)S(=O)(=O)c1ccc2[nH]c(=O)c(=O)[nH]c2c1 | – | – | 5.2 | – | – | –
O=C(NC1CCCCC1O)c1ccccc1C(F)(F)F (stereo not drawn) | – | – | 9.2 | – | – | –
O=C(Nc1cccc(F)c1)C1CC12CCN(Cc1nc3ccccc3s1)CC2 (stereo not drawn) | – | – | – | – | · | ·
Cc1cc(N(CC(=O)NC2CCCCC2)S(C)(=O)=O)ccc1Br | – | – | 8.1 | – | – | –
COc1ccc(Cn2c(=O)[nH]c3c(C(N)=O)nc(-c4cccc(C)c4)nc32)cc1 | – | – | – | – | · | ·
CC(CC(=O)Nc1ccc(F)cc1Cl)S(=O)(=O)c1ccc2c(c1)OCC(=O)N2 (stereo not drawn) | – | – | 7.7 | – | – | –
Nc1ccccc1SC1CC(=O)N(Cc2ccccc2)C1=O (stereo not drawn) | – | – | 7.1 | – | – | –
O=C1OC(c2ccc(Br)cc2)=N/C1=C/c1cccc2ccccc12 | – | – | – | – | · | ·
O=S(=O)(c1ccc(F)cc1)N1CCN(C2CCCCCC2)CC1 | – | – | – | – | · | ·
FC(F)(F)c1cccc(NC(=S)N(Cc2cccnc2)Cc2ccco2)c1 | – | – | – | – | · | ·
Nc1nc2ccc(Cc3nc4ccccc4o3)cc2s1 | – | – | – | – | · | ·
CC1CCCCN1CCNC(=O)C1(S(=O)(=O)c2ccc(Cl)cc2)CC1 (stereo not drawn) | – | – | 6.7 | – | – | –
CCOc1ccc(CN2CCC(C(=O)N3CCN(CC)CC3)CC2)cc1 | – | – | – | – | · | ·
CC(C)CC(NC(=O)C1CCC(C)CC1)C(=O)Nc1cccnc1 (stereo not drawn) | – | – | 7.4 | – | – | –
CC(C)(C)c1ccc(NC(=O)COC(=O)c2ccc([N+](=O)[O-])s2)cc1 | – | – | 6.1 | – | – | –
